High-throughput results deposited in PubChem BioAssay by National Center for Advancing Translational Sciences (NCATS).
Only some compounds are listed: those with a hit (about 1.8% of all), similar ones and a draw of the others.
GCN5L2 inh = blocks human GCN5L2 histone acetyltransferase | Potency, µM (doses to about 58.9 µM), for inactives: top-dose activity change, negative = inhibition, hits mostly inhibitors | GCN5L2 HAT assay, ThioGlo1 CoA-SH fluorescence | AID 504327 | hit rate 0.21% among 390,000; also: % is scaled to controls: 0 for no effect and ±100 for the full control effect
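GCN5L2 (20nM final) in 50mM HEPES, 0.1mM EDTA pH 7.5, 0.01% Tween-20 was preincubated 15 min at room temperature with compound, then given ThioGlo1 (50uM), H3(1-25) peptide (75uM) and acetyl-CoA (70uM); CoA-thiol fluorescence (Ex340/Em540) was read at 0 and 20 min.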
GLP1R ag = agonists of human GLP-1 receptor | Potency, µM (doses to about 45.6 µM), for inactives: at the top dose activation, hits mostly activators | hit rate 0.007% among 380,000 | P43220 | HEK293 GLP-1R CRE-luciferase, luminescence, 4-6 h; cells express a hypersensitive GLP-1R form; also: % of control where 0% means no effect
Target sequence (P43220 whole entry, looked up): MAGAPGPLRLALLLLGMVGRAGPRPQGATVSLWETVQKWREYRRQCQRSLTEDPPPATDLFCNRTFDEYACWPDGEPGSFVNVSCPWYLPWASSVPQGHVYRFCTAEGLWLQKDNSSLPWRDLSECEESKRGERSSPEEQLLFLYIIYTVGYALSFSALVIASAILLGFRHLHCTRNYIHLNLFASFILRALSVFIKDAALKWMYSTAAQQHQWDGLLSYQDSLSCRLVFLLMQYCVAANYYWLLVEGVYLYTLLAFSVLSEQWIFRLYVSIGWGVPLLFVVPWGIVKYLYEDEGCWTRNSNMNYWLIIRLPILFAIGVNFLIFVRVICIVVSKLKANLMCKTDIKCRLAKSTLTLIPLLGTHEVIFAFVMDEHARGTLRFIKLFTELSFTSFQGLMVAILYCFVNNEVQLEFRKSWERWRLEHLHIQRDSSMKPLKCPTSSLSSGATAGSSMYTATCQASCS
GLP1R inv ag = inverse agonists of human GLP-1 receptor; P43220; HEK293 GLP-1R CRE-luciferase, luminescence, 24 h; GLP-1R form is constitutively active; Potency, µM (titrated, usually from 38.3 µM), for the others: top-dose activity change, negative = inhibition, most hits filed as inhibitors; hit rate 1.6% among 410,000; also: % is scaled to controls: 0 for no effect and ±100 for the full control effect; nearly all actives have a fitted effect of over 55% in size
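GLP-1R inverse agonism mode: basal reporter luminescence in engineered HEK293 cells measured after one day of compound exposure at 37 deg C, with a 12 min room-temperature detection step.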
RGS4 inhibitor = blocks human RGS4-accelerated GTP hydrolysis. P49798. Transcreener GDP fluorescence polarization, RGS4-accelerated GTP hydrolysis. Potency, µM (top dose mostly 114 µM), without a hit: top-dose activity change, negative = inhibition, hits mostly inhibitors. hit rate 0.039% among 390,000; also: % is scaled to controls: 0 for no effect and ±100 for the full control effect; nearly all actives have a fitted effect of over 75% in size
Target sequence (P49798 whole entry, looked up): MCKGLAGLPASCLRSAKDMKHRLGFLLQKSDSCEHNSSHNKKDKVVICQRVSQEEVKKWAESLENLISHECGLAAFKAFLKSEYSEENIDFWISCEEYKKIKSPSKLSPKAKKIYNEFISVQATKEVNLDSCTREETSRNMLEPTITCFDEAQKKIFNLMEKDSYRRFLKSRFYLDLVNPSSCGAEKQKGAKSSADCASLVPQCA
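MLSMR compounds (23 nl, pin-transferred) preincubated 10 min at room temperature with a 500nM (2x) first reagent, then RGS4 at 900nM (2x) plus Transcreener GDP mix added; fluorescence polarization (620/688 nm) read before and after 90 min at 30 °C.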
PTHR1 agonist = PTHR1 (human) receptor agonism; HEK293 GP2 PTHR1 cells, GloSensor cAMP luminescence, 1 h; Potency, µM (highest dose often 115 µM), for the others: at the top dose activation, usual class: activators; hit rate 0.075% among 410,000; AID 743266; also: nearly all actives have a fitted effect of over 55% in size
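HEK-293-derived GP2 cells expressing PTHR1 and a GloSensor cAMP reporter, 3,000/well, plated overnight, given luciferin plus IBMX (each 0.5 mM as added) for 1 h at 37 °C, then compound for 1 h at 37 °C. Luminescence was read after 15 min at room temperature.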
HEK293 tox = cytotoxicity in counter-screen for GLP-1R inverse agonists | HEK293 cAMP-luciferase reporter cells, luminescence, 24 h | Potency, µM (series often up to 38.3 µM), without a hit: at the highest dose activity change, negative = inhibition, most hits filed as inhibitors | hit rate 0.13% among 410,000;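 also: loss of luciferase light is scored as toxicity; % is scaled to controls: 0 for no effect and ±100 for the full control effect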
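Compound-treated cells are incubated 24 hr at 37 deg C under 5% CO2 after a 12 hour attachment period, then luciferase detection reagent is added and luminescence is measured following 12 min at room temperature; lowered signal indicates toxicity.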
Starred values were filed as active, the others as inactive; i = inactive; ? = inconclusive; . = no result given; [ ] = dose if it differs, or a comment. Calls follow the shape of the dose curve; as a rule, active = well fitted curve in the direction sought with a large enough effect; inconclusive = small, poorly fitted or top-dose-only effect, or another doubt; inactive = no such curve, though single readings can be large; an effect the other way counts as inactive or inconclusive. Potency is read from the fitted curve at half-maximal effect.

SMILES	GCN5L2 inh	GLP1R ag	GLP1R inv ag	RGS4 inhibitor	PTHR1 agonist	HEK293 tox
COc1cccc(C2c3[nH]c4ccccc4c3C[C@H]3C(=O)N(C4CCN(Cc5ccccc5)CC4)CC(=O)N23)c1 (stereo not given in full)	-20%	-3%	2µM*	14%	-19%	-17%
CCCC1=Nc2cc(C(=O)NCC(C)c3ccccc3)ccc2Sc2ccccc21 (stereo not given)	-13%	-2%	3.2µM*	11%	i	?
C/C(=N\NC(=S)Nc1c(C)cccc1C)c1ccc(O)cc1	-6%	16%	10µM*	10%[11.4 µM]	-25%	?
O=C(Nc1nc(-c2ccc(Cl)cc2Cl)cs1)c1ccc(OCC2CCCO2)cc1 (stereo not given)	-8%	5%	7.1µM*	22%	-27%	-1%
O=C(C1CCCN(Cc2ccccc2F)C1)N1CCCCC1 (stereo not given)	-2%	1%	-2%	-17%	i	17%
CC(=O)NC1[C@H](O)C[C@@](O)(C(=O)O)O[C@H]1[C@H](O)[C@H](O)CO (stereo not given in full)	-6%	-2%	.	.	.	.
CCOC(=O)N/N=C/c1cn(CCCOc2ccc(C)cc2)c2ccccc12	-2%	9%	?	6%	i	-1%
COc1ccc(S(=O)(=O)N(C(=O)c2ccncc2)c2ccc3oc4c(c3c2)CCCC4)cc1	-11%	-14%	10µM*	-31%	-1%	?
Cc1ccc(C(=O)NC(NC(=S)Nc2ccc(S(N)(=O)=O)cc2)C(Cl)(Cl)Cl)cc1 (stereo not given)	-11%	-6%	5.6µM*	-34%	-37%	-25%
COC(=O)/C=C/c1cccc(N(Cc2ccc(-c3ccc(N(C)C)cc3)cc2)C(=O)C2CCCCC2)c1	-28%	.	.	.	.	.
N#Cc1ccc(CN2CC[C@@]3(CCCN(S(=O)(=O)c4ccccc4)C3)C2)cc1	-9%	.	.	.	.	.
COc1ccccc1N(C)S(=O)(=O)c1ccc(C(=O)OCC(=O)Nc2ccccc2F)cc1	-11%	0%	-38%	9%	-12%	-15%
CC(NCC(O)COC1CCC(C(C)(C)C)CC1)c1ccccc1 (stereo not given)	-6%	3%	10µM*	-11%	-7%	?
CN1c2ccccc2C(O)=C(C(=S)Nc2ccccc2)S1(=O)=O	-9%	-5%	-14%	10%	-19%[57.5 µM]	0%
CC(C)OC(=O)c1ccc(NCc2cc(O)ccc2O)cc1	.	-10%	?	-40%	-29%	?
Cc1cc(NC(=O)CCN2CCC(C)CC2)ccc1Br	0%	12%	10µM*	16%	i	19%
O=C(CSc1cn(CCNC(=O)c2cccs2)c2ccccc12)NC1CCCC1	-7%	-3%	?	9%	-31%	12%
COc1ccc(N2CCN(C(=O)c3cc(-c4ccc(C)c(F)c4)on3)CC2)cc1	-7%	.	0%	13%	-43%	19%
O=S(=O)(c1ccc2ccccc2c1)N1CCN(C(=S)Nc2ccc(F)cc2)CC1	-5%	-3%	?	-37%	-21%	-14%
CCc1cc2c(CN3CCN(Cc4ccccc4)CC3)cc(=O)oc2cc1O	0%	?	?	-10%[56.9 µM]	-3%	i
Cc1cc(C)c(C)c(N=Nc2nc3ccccc3n2C)c1C	-8%	19%	7.9µM*	-2%	-8%	?
CCOC(=O)C1CCCN(C(=O)c2ccc(F)c(C)c2)CC1 (stereo not given)	.	2%	14%	.	-4%	1%
C=CCN1C(=O)C(Cc2ccc(C)cc2)S/C1=N/N=C/c1ccco1 (stereo not given)	2%	10%	?	4%	-8%[57.5 µM]	-7%
Cc1cc(C)nc(SCC(=O)NC2CCCCC2C)n1 (stereo not given)	2%	8%	6%	5%	12%	3%
CCc1ccc(N(CC(=O)NC(C)C)C(=O)CCC(=O)Nc2ccccn2)cc1	-4%	-15%	-8%	22%	-6%	12%
SMILES	GCN5L2 inh	GLP1R ag	GLP1R inv ag	RGS4 inhibitor	PTHR1 agonist	HEK293 tox
COc1ccc(Nc2cc(C)c3cc(NC(=O)COc4cccc(C)c4)ccc3n2)cc1	-9%	-5%	10µM*	11%	-34%	-12%
CN(C)C1CCCCC=CC(=O)NC1 (stereo not given)	.	-3%	3%	.	8%	1%
COC(=O)c1ccccc1NC(=O)c1cc(-c2cccs2)on1	3.2µM*	-12%	-8%	5%	-14%[57.5 µM]	-2%
CCC1CN(C(=O)NCc2ccc(F)cc2)c2cc(Cl)ccc2O1 (stereo not given)	-2%	5%	10µM*	-25%	-51%	2%
CCCCCCCCCC(=O)OCC(CO)OC(=O)CCCCCCCCC (stereo not given)	-11%	.	.	27µM*	.	.
COc1cc(NC(=O)C2CCCCC2)c(OC)cc1NC(=O)CN1CCCCC1	-2%	16%	2.5µM*	1%	i	?
CO[C@@]1(NC(=O)CSC(F)F)C(=O)N2C(C(=O)O)=C(CSc3nnnn3CCO)CO[C@@H]21	.	6%	.	.	.	.
c1ccc(C[n+]2c(-c3ccccc3)csc2Nc2ccccc2)cc1	2%	11%	-12%	-7%	-31%	13%
COc1ccc2[nH]c3c(NCCC4=CCCCC4)ncnc3c2c1	-2%	7%	5µM*	-10%	-47%	?
Cc1ccc(C(=O)Nc2ccc(S(=O)(=O)NCc3ccco3)cc2)cc1	-9%	-1%	6%	-16%	-31%[57.5 µM]	-10%
CCc1nc2ccc(C(=O)NCCc3ccccn3)cn2c1N(C)CCC(C)C	.	-8%	?	.	i	-12%
Cc1ccc(-n2ncc3c(N(CC(C)C)CC(C)C)ncnc32)c(C)c1	-3%	.	2.8µM*	8%	i	1%
CCN(CC)CCCN1C(=O)c2oc3ccccc3c(=O)c2C1c1cccs1 (stereo not given)	0%	.	.	.	.	.
Cc1ccccc1-c1ocnc1C(=O)Nc1ccccc1NC(=O)c1ccccn1	-7%	13%	4µM*	-2%	-18%	?
